Assay outcomes deposited in PubChem BioAssay by several laboratories.
C1s inh – blocks human complement C1s protease activity | P09871 | purified C1s, fluorogenic AMC substrate, pooled mixtures | mean inhibition % of two 10-compound mixtures (stronger effect = higher value), % at 5 µM (by protocol) | actives 0.16% (n = 62,000) | AID 538;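 active means inhibition above 20% in each of the two 10-compound mixture wells holding the compound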;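 further: 0% = enzyme wells lacking compound mixture and 100% = no-enzyme blank wells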
Cathepsin G inh – inhibitors of human cathepsin G. purified enzyme, AMC-tetrapeptide fluorescence, pooled mixtures. AID 581. inhibition, % at 5 µM (by protocol). actives 0.2% (n = 62,000);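 active means inhibition above 20% in each of the two mixture wells holding the compound; inactive means inhibition of 20% or less in either well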;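 further: 0% = enzyme control without mixture and 100% = blank lacking enzyme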
BAP1 block – blocks human BAP1 ubiquitin-AMC hydrolysis; Q92560; recombinant BAP1, Ub-AMC hydrolysis fluorescence kinetic; stronger effect = lower value; activity remaining (% of control), % at 20 µM; actives 0.48% (n = 72,000); AID 436;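 active means activity remaining at or below 50% of control, provided the compound also passes the data quality filters; inactive means the rest, including low values that fail the filters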;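 further: 100% = DMSO wells rate and 0% = substrate alone blank rate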
Candida biofilm – kills Candida albicans biofilms; C. albicans biofilm + clotrimazole, Alamar Blue; inhibition, % at 6 µM; actives 0.14% (n = 85,000);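 active means inhibition above 20%; inactive means inhibition below 20%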;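 further: preformed 24 hr biofilms exposed to compound for 48 hr; 0% = biofilm without compound and 100% = blank killed by clotrimazole plus chlorhexidine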
FXIa inh mix – inhibitors of human coagulation factor XIa, pooled mixtures; purified FXIa, fluorogenic substrate; inhibition, % at 5 µM; actives 0.19% (n = 62,000); AID 680;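 further: each value is inhibition by a whole ten-compound pool holding the compound; 0% = enzyme with no mixture and 100% = wells lacking enzyme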
Target sequence (P03951 19-387 limits assumed): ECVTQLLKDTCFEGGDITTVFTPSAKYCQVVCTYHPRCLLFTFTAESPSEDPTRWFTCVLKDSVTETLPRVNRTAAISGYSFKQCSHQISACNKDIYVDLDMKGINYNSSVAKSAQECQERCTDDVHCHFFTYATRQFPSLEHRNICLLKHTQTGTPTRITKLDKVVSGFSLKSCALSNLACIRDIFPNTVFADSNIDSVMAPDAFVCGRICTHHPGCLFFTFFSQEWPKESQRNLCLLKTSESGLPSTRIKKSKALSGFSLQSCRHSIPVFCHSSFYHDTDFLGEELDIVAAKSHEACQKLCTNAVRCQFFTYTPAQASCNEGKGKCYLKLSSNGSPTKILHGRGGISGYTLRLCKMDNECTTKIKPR
Target sequence (P03951 388-625 limits assumed): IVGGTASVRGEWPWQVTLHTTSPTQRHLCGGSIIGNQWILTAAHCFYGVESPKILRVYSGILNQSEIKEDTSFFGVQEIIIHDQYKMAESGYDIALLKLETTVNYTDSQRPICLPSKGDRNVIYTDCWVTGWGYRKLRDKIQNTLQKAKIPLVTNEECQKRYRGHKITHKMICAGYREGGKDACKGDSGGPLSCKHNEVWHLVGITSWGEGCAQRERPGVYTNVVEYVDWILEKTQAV
FXIIa mix inh – factor XIIa (human) inhibition, mixture screen | P00748 | purified FXIIa, fluorogenic substrate, pooled mixtures | inhibition, % at 5 µM | actives 0.2% (n = 62,000) | AID 684;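 further: 0% = enzyme without compound and 100% = no enzyme blank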
BAP1 inh conf – BAP1 (human) enzyme inhibition, confirmed | shares compounds with BAP1 block | purified BAP1, Ub-ethyl ester hydrolysis, HPLC; stronger effect = lower value | % of control activity, % at 20 µM | actives 8% (n = 310) | AID 753;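 active means percent of control activity at or below 60%; inconclusive means HPLC trace unusable from injection failure or solvent front hiding peaks; inactive means the rest, plus ubiquitin peak ratio over a set limit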
* hit, by the source's call; i = inactive; ? = inconclusive; · = no result given. Sampled rows, rich in hits. Any-hit rate of the full collection: about 0.8%. Unless noted, no stated cut-off is given here; in the data, active means inhibition above about 20% (passing the limit was not always enough); inactive means the rest.

SMILES | C1s inh | Cathepsin G inh | BAP1 block | Candida biofilm | FXIa inh mix | FXIIa mix inh | BAP1 inh conf
COc1cc(OC)c(/C=C2/C(=O)Nc3ccccc32)c(OC)c1 | · | · | 86.5 | · | · | · | ·
CCn1c(SCc2nnc(-c3ccccc3)o2)nnc1-c1ccc(S(=O)(=O)N2CCCC2)cc1 | 6.4 | 4.2 | 78.2 | 1.8 | 4.6 | 9.6 | ·
COc1ccc(-c2cn3c(C)c(C(=O)Nc4ccncc4)sc3n2)cc1 | -15.7 | 6.9 | 72.2 | 2.5 | 2.1 | -18.4 | ·
CCCOC(=O)C1=C(C)NC2=C(C(=O)CCC2)C1c1cccc(OC)c1OC (configuration not stated) | 6.5 | 5.5 | 36.6* | 1.5 | 3.3 | 7.3 | 34.2*
Cn1c(-c2c(N)n(C3CCCC3)c3nc4ccccc4nc23)nc2ccccc21 | -25.9 | -16.7 | 41.3* | 0.8 | -0.1 | 0.8 | 160.3
Cc1c(N=Cc2ccco2)c(=O)n(-c2ccccc2)n1C | 14.6 | 10.4 | 71.0 | 10.2 | 4.5 | 6.9 | ·
O=S(=O)(c1ccc(-c2nnc(SCc3nnc(-c4ccccc4)o3)o2)cc1)N1CCCC1 | -0.7 | -2.6 | 48.0* | · | 3.8 | 10.9 | 108.5
O=C(Nc1nnc(-c2ccco2)s1)C1CCN(S(=O)(=O)c2ccc(Cl)cc2)CC1 | -11.9 | -11.1 | 39.0* | 6.1 | 3.1 | 2.4 | ?
NS(=O)(=O)c1ccc(CNC(=O)NC23CC4CC(CC(C4)C2)C3)cc1 | 2.7 | -0.3 | 48.4* | -2.5 | -2.3 | -4.0 | 128.3
Cc1c(Cc2ccccc2)c(=O)oc2c(C)c(OCc3nn[nH]n3)ccc12 | -0.3 | -1.2 | · | 5.1 | 7.1 | 2.0 | ·
O=C(COc1ccc(Cl)cc1)Nc1nnc(-c2ccc3c(c2)CCCC3)o1 | 10.0 | 9.1 | 44.9* | 13.3 | 3.6 | -1.4 | i
COc1ccc2c(C=Nc3c(C)n(C)n(-c4ccccc4)c3=O)c(O)n(Cc3ccco3)c(=O)c2c1 | -1.0 | -4.1 | 41.0* | 3.6 | 3.3 | 7.3 | 101.3
O=C(CN(Cc1ccccc1)S(=O)(=O)c1ccc2c(c1)OCCO2)Nc1ccc2c(c1)OCCO2 | 17.6 | 10.8 | 49.7* | · | 6.5 | 2.7 | 143.7
Cc1cc(NC(=O)CSC2=Nc3ccccc3C3=NC(Cc4ccccc4)C(=O)N23)n[nH]1 (configuration not stated) | 12.5 | 11.2 | 74.4 | -0.4 | 5.0 | 8.4 | ·
COC(=O)c1ccccc1NC(=O)c1sc(=S)n(C)c1N | 2.7 | 1.1 | 42.6* | 3.8 | 5.2 | 5.5 | 50.6*
CC(=O)c1ccc(NC(=O)Nc2ccc(Cl)cc2)cc1 | · | · | · | 3.0 | · | · | ·
CCCC(c1nnnn1CC(=O)OCC)N(Cc1cc2c(C)cc(C)cc2[nH]c1=O)C1CCCC1 (configuration not stated) | -0.2 | 8.0 | 47.6* | 2.4 | 8.4 | 9.0 | 98.3
O=C(Nc1nc2ccc(Cl)cc2s1)c1ccc(Br)o1 | -4.1 | 6.5 | 40.4* | · | 4.6 | 3.6 | 80.8
O=C(CCS(=O)(=O)c1ccccc1)Nc1nc2c(s1)COc1ccccc1-2 | -103.2 | -12.7 | 45.6* | 9.2 | -7.3 | -5.7 | 105.6
CCNCCNC(=O)c1c(O)c2ccccc2n(CC)c1=O | 11.0 | 16.7 | 101.4 | · | 16.7 | 4.9 | ·
COC(=O)c1ccccc1NC(=O)c1sc(N)nc1C | 0.2 | 5.9 | 95.1 | -1.7 | -1.2 | 2.7 | ·
Cn1cccc1Cc1nnc(SCC(=O)NC2CCCC2)n1-c1ccc(F)cc1 | 13.2 | 8.2 | 111.9 | 3.7 | 6.3 | -4.0 | ·
O=C(CSc1nnc(-c2ccc(F)cc2)o1)Nc1ccc(S(=O)(=O)N2CCCCCC2)cc1 | 15.1 | 11.2 | 48.6* | 3.6 | 4.2 | 16.1 | 152.4
CSc1nc(-c2ccccc2O)nc(-c2ccccc2O)n1 | 34.7 | 38.9 | 35.1* | 3.7 | 4.6 | -19.8 | i
COc1nc2c(C)cccc2cc1-c1noc(-c2ccco2)n1 | 4.1 | -4.7 | 28.0* | 6.2 | 4.2 | -4.8 | 157.2
CCOC(=O)CSc1nc2cc(OC)ccc2cc1C#N | -16.4 | -7.9 | 47.1* | 6.3 | 3.4 | 10.5 | 118.3
Cc1ccc(Cn2ncc3c(N4CCN(c5ccccc5C)CC4)ncnc32)cc1 | 22.1* | 19.6 | 33.4* | 4.7 | 13.0 | 4.2 | 95.0
Cc1ccc2c(c1)N(C(=O)CSc1nncn1C)C(C)(C)c1ssc(=S)c1-2 | 26.3 | 10.9 | 92.6 | 9.6 | 37.5 | -1.4 | ·
CCn1c(=O)c(C(=O)NCCc2ccccc2)c(O)c2ccccc21 | -5.2 | 3.8 | 44.9* | 9.5 | 6.5 | -2.6 | 103.6
O=C1NCCN1CCNS(=O)(=O)c1ccc(F)cc1 | · | · | · | -2.0 | · | · | ·
